Assay results: PubChem BioAssay (Tox21)
Values without a mark were called inactive. Where a call stands in place of a potency, no number is given. Calls of active or inactive are those of the source. The call rests on the fitted dose curve; in most records, active means well fitted curve in the direction sought with a large enough effect in the repeat runs; inconclusive means weak or mixed curves; inactive means flat fitted curve, though single readings scatter.

Assay: qHTS assay to test for compound auto fluorescence at 460 nm (blue) in HepG2 cells (AID 720687)
Conditions: autofluorescence 405/460 nm, 1 h; series mostly up to 91.3 µM
Text: U.S. Tox21 Program National Center for Advancing Translational Sciences [NCATS] NIH Chemical Genomics Center [NCGC] U.S. Environmental Protection Agency [EPA] National Institutes of Environmental Health Sciences [NIEHS] National Toxicology Program [NTP] U.S. Food and Drug Administration [FDA] Tox21 Assay Overview: Compound auto fluorescence often interferes with screening of the compound library against various biological targets and signaling pathways. Some of these compounds may have fluorophoric properties. Such properties may interfere with the assay outputs resulting in false positives and/or negatives. To decrease such complications and ensure the compound activities are relevant in terms of biological response, the Tox21 10K compound library was screened for auto fluorescence. From the fluorophores used as reporter signals in our screening assays, the auto fluorescence equivalencies of compounds against three fluorophores have been evaluated: Triamterene, Fluorescein and Rose Bengal sodium for blue, green and red fluorescence, respectively. The fluorescence intensities were measured using Excitation/Emission wavelengths at 405/460nm, 485/535nm and 540/590nm for blue, green and red labels, respectively. This assay includes the blue fluorescence data.
Tox21 Assay Protocol Summary: 2,000 HepG2 cells in 5 uL of culture medium (MEM containing 10% FBS) per well were dispensed into black wall/clear bottom 1536-well plates using a Multidrop Combi Dispenser (ThermoFisher Scientific, Waltham, MA). The assay plates were incubated overnight at 37 C to allow cell attachment to the well bottom, followed by the transfer of 23 nL compound or DMSO vehicle by a pintool work station (Kalypsys , San Diego, CA). After the assay plates were incubated for 1 hr at 37 C and 5% CO2, fluorescence intensities in the assay plates were measured by an Envision (PerkinElmer, Shelton, CT) plate reader using three labels for measuring blue, green and red fluorescence at […] 460, 535 and 590 nm respectively.

| SMILES | Potency | fluorescence, % of fluorescent control |
| --- | --- | --- |
| Cc1ccc(Cl)cc1N | inactive | – |
| CCc1ccc(C)cc1 | inactive | – |
| CCO[Si](C)(CCCOCC1CO1)OCC (stereo not given) | inactive | – |
| CCOC(=O)c1ccc(NC(=O)CN2CCCCC2)cc1 | inactive | – |
| Cc1cc(CCC(=O)OCCOCCOCCOC(=O)CCc2cc(C)c(O)c(C(C)(C)C)c2)cc(C(C)(C)C)c1O | inactive | – |
| COc1cc(C(C)=O)ccc1OCCCN1CCC(c2noc3cc(F)ccc23)CC1 | inactive | – |
| BrC(Br)C(Br)Br | inactive | – |
| CN1CCCN(C(c2ccccc2)c2ccc(Cl)cc2)CC1 (stereo not given) | inactive | – |
| CCNc1nc(N)nc(Cl)n1 | inactive | – |
| O=C(O)/C=C/c1ccc(O)c(O)c1 | inactive | – |
| Cc1ccc2c(c1[N+](=O)[O-])C(=O)c1ccccc1C2=O | inactive | – |
| Oc1ccc2c(c1)Cc1ccccc1-2 | inactive | – |
| CC[C@H]1OC(=O)[C@H](C)[C@@H](O[C@H]2C[C@@](C)(OC)[C@@H](O)[C@H](C)O2)[C@H](C)[C@@H](O[C@@H]2O[C@H](C)C[C@H](N(C)C)[C@H]2O)[C@](C)(O)C[C@@H](C)C(=O)[C@H](C)[C@@H](O)[C@]1(C)O | inactive | – |
| CCCCCCCCCCCCCC(=O)OCC(O)CO (stereo not given) | inactive | – |
| C=C(C)c1ccccc1 | inactive | – |
| COC1CCC=CO1 (stereo not given) | inactive | – |
| O=C1OC(=O)c2c(Br)c(Br)c(Br)c(Br)c21 | inactive | – |
| COc1ccc(C2C(=O)c3ccccc3C2=O)cc1 | inactive | – |
| CS(=O)(=O)c1ccc([C@@H](C[C@H]2CCC(=O)C2)C(=O)Nc2cnccn2)cc1Cl | inactive | – |
| O=CNNC=O | inactive | – |

| SMILES | Potency | fluorescence, % of fluorescent control |
| --- | --- | --- |
| [Cl][Nd]([Cl])[Cl] | inactive | – |
| CC(C(=O)O)c1ccc(C(=O)c2cccs2)cc1 (stereo not given) | – | 0.0525% [at 18.6 µM] |
| CC(=O)OCC(C)C | inactive | – |
| CC1=C2[C@@H]([C@H](C)CC[C@H]2/C=C(\C)C(=O)O)[C@H](O)C1 | inactive | – |
| O=C(NC(Cc1cc(=O)[nH]c2ccccc12)C(=O)O)c1ccc(Cl)cc1 (stereo not given) | inactive | – |
| O=C(O)c1cccc(Oc2ccccc2)c1 | inactive | – |
| CCSC(=O)N(CC)CC | inactive | – |
| CCCCOC(=O)CCCCC(=O)OCCCC | inactive | – |
| CC(=O)OCC1=C(C(=O)O)N2C(=O)[C@@H](NC(=O)CSc3ccncc3)[C@H]2SC1 | inactive | – |
| CC1CCc2nccnc21 (stereo not given) | inactive | – |
| COc1ccc(N)c([N+](=O)[O-])c1 | inactive | – |
| CCCOC(=O)c1c(Cl)c(Cl)c(Cl)c(Cl)c1C(=O)OCCC | inactive | – |
| CCCC(=O)OC(=O)CCC | inactive | – |
| CC/C=C\C/C=C\C/C=C\CCCCCCCC(=O)OCC | inactive | – |
| CNC1CCCN(c2c(F)cc3c(=O)c(C(=O)O)cn(C4CC4)c3c2OC)C1 (stereo not given) | inactive | – |
| COC(=O)C1=C(C)NC(C)=C(C(=O)OC(C)(C)CN(C)CCC(c2ccccc2)c2ccccc2)C1c1cccc([N+](=O)[O-])c1 (stereo not given) | inactive | – |
| O=C1OC[C@H](Cc2cccc(O)c2)[C@H]1Cc1cccc(O)c1 | inactive | – |
| CC(C)CC(O)CC(C)C | inactive | – |
| N[C@@H](Cc1cc(I)c(O)c(I)c1)C(=O)O | inactive | – |
| CSCC[C@H](NC(=O)[C@H](Cc1c[nH]c2ccccc12)NC(=O)CCNC(=O)OC(C)(C)C)C(=O)N[C@@H](CC(=O)O)C(=O)N[C@@H](Cc1ccccc1)C(N)=O | inactive | – |
